Most compounds without a hit are left out; they make up all but 2% or so of the library.
mut p53 react: mutant p53 pathway reactivation. 1.5% of 28,000 active. SW480 PUMA-promoter luciferase. activation, % at 9.98 µM; in the data active means activation above about 52%
STK33 inh: human STK33 kinase inhibition; ADP-Glo luminescence, MBP substrate; inhibition, % at 12.5 µM; 0.44% of 27,000 active; Q9BYT3; AID 2322; in the data active means inhibition above about 20%
ID4 binder: ID4 (human) binding; P47928; small molecule microarray, Flag-ID4 binding, fluorescence F/B; calls only; 1.2% of 31,000 active; AID 624137; call rule not given here;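 further: a binder raises fluorescence above local background on the spot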
Target sequence (P47928 whole entry, looked up): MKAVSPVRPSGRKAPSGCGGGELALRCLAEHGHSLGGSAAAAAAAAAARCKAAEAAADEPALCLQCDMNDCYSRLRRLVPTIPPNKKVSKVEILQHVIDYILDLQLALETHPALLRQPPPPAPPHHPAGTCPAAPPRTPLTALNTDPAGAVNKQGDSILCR
Active calls of the source: *; i = inactive; · = no result shown; + = active, no number.

SMILES	mut p53 react	STK33 inh	ID4 binder
O=C(O)c1ccc(Oc2ccccc2)cc1	·	-3.3	·
Brc1ccc(-c2cnc3ccccc3n2)s1	74.3*	·	i
Cc1nonc1OCCNc1cc(N2CCOCC2)ccc1[N+](=O)[O-]	19.9	-8.9	i
O=C(O)CCC(=O)Nc1ccc(-c2nc3ccc(C(=O)c4ccccc4)cc3[nH]2)cc1	37.6	3.3	+
COc1ccccc1NC(=O)N(C)C[C@@H]1OCc2cnnn2CCCC(=O)N([C@@H](C)CO)C[C@H]1C	-2.5	1.1	+
O=C(CSc1nc2ccc(NC(=O)c3ccccc3F)cc2s1)c1cccc([N+](=O)[O-])c1	75.7*	-0.3	i
C[C@@H]1CN([C@@H](C)CO)C(=O)c2cc(NC(=O)c3ccncc3)ccc2O[C@@H](C)CCCCO[C@H]1CN(C)C(=O)Cc1ccccc1	3.0	·	+
O=C(COc1ccc([N+](=O)[O-])cc1)Nc1ccc(-c2nc3ccccc3o2)cc1	25.9	1.9	i
COc1cccc(C=NC=Nc2cccc(OC)c2)c1	37.8	·	i
C[C@@H]1CCCCO[C@H](CN(C)C(=O)Cc2ccccc2)[C@H](C)CN([C@@H](C)CO)C(=O)c2cc(NC(=O)c3ccncc3)ccc2O1	-3.5	·	i
CNC[C@@H]1Oc2c(NC(=O)c3ccc(-c4nccs4)cc3)cccc2C(=O)N([C@H](C)CO)C[C@H]1C	-12.5	·	+
O=C(CCN1C(=O)c2ccccc2C1=O)Nc1ccc(-c2nc3ccccc3[nH]2)cc1	19.9	6.5	i
C[C@@H]1CN([C@H](C)CO)C(=O)c2cc(NC(=O)c3ccncc3)ccc2O[C@@H](C)CCCCO[C@@H]1CN(C)C(=O)Nc1cccc2ccccc12	-19.5	·	+
C=C1C(=O)O[C@@H]2C[C@@]3(C)CC(=O)C=C(C)C3C[C@H]12 (stereo partly specified)	·	0.5	·
COc1ccccc1NC(=O)N(C)C[C@H]1OCc2cnnn2CCCC(=O)N([C@@H](C)CO)C[C@H]1C	-10.2	0.3	i
Cc1ccccc1C(=O)Nc1ccc2nc(SCC(=O)Nc3ccc([N+](=O)[O-])cc3)sc2c1	20.0	-4.7	i
Clc1cccc(C=NC=Nc2cccc(Cl)c2)c1	72.9*	·	i
Cc1ccc(NC(=O)CSc2nnnn2-c2cccc(C(=O)O)c2)cc1C	0.1	-1.5	+
C[C@@H]1CN([C@@H](C)CO)C(=O)CCCn2nncc2CO[C@@H]1CN(C)C(=O)Nc1ccccc1F	6.8	-0.2	i
CC(C)(O)[C@@H]1Cc2cc3ccc(=O)oc3cc2O1	53.6*	0.9	i
C[C@H]1CCCCO[C@@H](CN(C)C(=O)Nc2ccccc2)[C@@H](C)CN([C@@H](C)CO)C(=O)c2cc(NC(=O)c3ccncc3)ccc2O1	3.0	·	+
O=C(O)Cc1ccc(NC(=O)CN2C(=O)c3ccccc3C2=O)cc1	6.2	-1.4	i
Cc1ccccc1C(=O)Nc1ccc2nc(SCC(=O)Nc3ccccc3)sc2c1	-12.1	0.7	i
COc1ccc(Cl)cc1NC(=O)CSc1nc(N)cc(=O)[nH]1	5.5	9.0	i
Cn1nnnc1SCC(=O)Nc1ccc(C(=O)O)cc1	-4.2	3.6	i
SMILES	mut p53 react	STK33 inh	ID4 binder
Nc1nc(-c2ccncc2)ncc1S(=O)(=O)Cc1ccco1	·	1.6	·
C=CCNc1nc(N)c(C(=O)Nc2cc(C)on2)s1	69.9*	5.5	i
COc1cccc(OC)c1C(=O)NC(=S)Nc1cccc(-c2nn3c(C)nnc3s2)c1	-64.1	6.1	i
O=C(CSc1nnnn1-c1ccccc1)Nc1cccc(C(=O)O)c1	-7.6	-0.2	i
CNC[C@H]1Oc2ccc(NC(=O)c3ccncc3)cc2C(=O)N([C@@H](C)CO)C[C@@H]1C	·	-0.1	·
COc1ccc(N2C(=O)Cc3ccc(OC)cc3C2=O)cc1	·	-0.1	·
Cc1ccc(Nc2nc(Oc3ccc(=O)[nH]n3)nc(N3CCOCC3)n2)cc1	-16.9	8.4	+
CCc1c(O)nc(SCC(=O)N(c2ccccc2)c2ccccc2)[nH]c1=O	-3.6	2.9	i
CCc1nc(SCS(=O)(=O)c2ccc(C)cc2)c(C#N)c2c1CCCC2	·	-1.1	·
CC(C)NC(=O)N(C)C[C@@H]1OCCCC[C@@H](C)Oc2ccc(NC(=O)Nc3ccc(C(F)(F)F)cc3)cc2C(=O)N([C@@H](C)CO)C[C@@H]1C	-41.0	·	+
COc1ccc(C)cc1NC(=O)CN(c1cc(Cl)c(Cl)cc1Cl)S(C)(=O)=O	-8.1	4.2	i
O=C(CSc1nnc(-c2ccccc2Cl)o1)c1ccc2c(c1)OCCO2	-2.9	1.2	i
Cc1ccc(-c2cc(C(=O)Nc3cc(C)nn3-c3ccccc3)no2)cc1	13.0	1.4	i
O=C(COc1ccc([N+](=O)[O-])cc1)Nc1ccc2oc(-c3cccc(Br)c3)nc2c1	3.3	0.1	i
COc1ccc(NC(=O)CSc2nc(C)c3c(n2)CCCC3)c([N+](=O)[O-])c1	15.6	-2.8	i
O=C(NC(=S)Nc1ccc(Cl)c(C(=O)O)c1)c1cccc(COc2ccccc2)c1	1.9	-1.0	+
C[C@@H]1CN([C@@H](C)CO)C(=O)CCCn2cc(nn2)CO[C@@H]1CN(C)CC1CCCCC1	·	-2.1	i
C=C1C(=O)O[C@@H]2C3=C(C)CC[C@]34O[C@@H](C[C@@H]4C)[C@H]12	-23.9	-0.6	i
C[C@H](CO)N1C[C@H](C)[C@@H](CN(C)Cc2ccc3c(c2)OCO3)Oc2cc(-c3cccc(C(=O)N(C)C)c3)ccc2S1(=O)=O	-35.2	·	·
COc1cc(SC)ccc1-c1nc2ccncc2[nH]1	59.2*	12.2	i
CCN(CC)C(=O)c1cc(-c2ccc(Cl)c(Cl)c2)on1	72.4*	·	i
CC(C)C(NC=O)C(=O)OCC(O)C(O)C(O)C(O)COC(=O)C(NC=O)C(C)C (stereo unspecified)	-4.3	·	·
O=c1[nH]c2ccccc2n1CCCSc1nc2ccccc2[nH]1	·	0.5	·
Cc1noc(C)c1S(=O)(=O)N(C)C[C@@H]1OCc2cnnn2CCCC(=O)N([C@@H](C)CO)C[C@@H]1C	-1.7	-3.9	+
COC1CC(=O)C23C(=O)NC(CC(C)C)C2C(C)C(C)=CC3/C=C(\C)CCC(O)C1O (stereo unspecified)	·	-3.2	·
SMILES	mut p53 react	STK33 inh	ID4 binder
C[C@@H]1CN([C@@H](C)CO)C(=O)CCCn2nncc2CO[C@H]1CN(C)S(C)(=O)=O	·	0.6	·
O=C(COc1ccc([N+](=O)[O-])cc1)Nc1cccc(-c2nc3cc(Cl)ccc3o2)c1	59.6*	3.5	i
CC(=O)Oc1ccc(O)cc1	·	-8.3	·
CNC[C@H]1Oc2ccc(NC(=O)c3ccncc3)cc2C(=O)N([C@H](C)CO)C[C@@H]1C	7.1	·	+
CCOc1cc(/C=C2/SC(=N)N(c3nccs3)C2=O)ccc1OCCN1CCOCC1	·	-0.4	·
CCOC(=O)c1c(C)[nH]c2ccc3c(c12)CN1CCc2cc(OC)ccc2C1O3 (stereo unspecified)	-29.6	·	·
CNC[C@@H]1Oc2c(NC(=O)c3ccc(-c4nccs4)cc3)cccc2C(=O)N([C@H](C)CO)C[C@@H]1C	1.4	·	i
CCCn1c(-c2cccs2)n[nH]c1=O	·	1.5	·
O=P(O)(C1Cc2ccccc2C1)C(O)c1ccco1 (stereo unspecified)	5.0	·	i
CC(C)NC(=O)N(C)C[C@H]1OCCCC[C@@H](C)Oc2ccc(NC(=O)Nc3ccc(C(F)(F)F)cc3)cc2C(=O)N([C@@H](C)CO)C[C@H]1C	-63.9	·	i
Cc1cccc(NC(=O)C(C)NS(=O)(=O)c2ccccc2)c1 (stereo unspecified)	-12.0	-1.6	i
OCCCn1c(-c2ccc(Cl)cc2)cn2c3ccccc3nc12	-0.1	-0.3	+
C[C@@H]1CN([C@@H](C)CO)C(=O)CCCn2nncc2CO[C@H]1CN(C)C(=O)Nc1ccccc1F	6.6	3.8	+
